Molecules are shown by their SMILES. Among all 5,500 compounds or so, about 2,000 (36%) were called active. About 18% were inconclusive and are not listed. This is one part of the list. Values without a mark were called inactive. Cut-off read from the data, not from the text of the source: active = normalized growth mostly below about 0.91 (no sharp cut-off); inconclusive = no clear call, values can overlap the other calls; inactive = mostly above about 0.92.

Consider four molecules from PubChem BioAssay AID1159580 (chemical genetic matrix, 2015).

The nature of the test: chemical genetic growth profiling, strain panel (AID 1159580).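 Note: tested at 20 µM; growth read once vehicle control cultures reached saturation at 30 °C; 1 = growth at the plate median or of vehicle wells; lower values mean less growth of the strain.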 The settings on record: S. cerevisiae deletion strains, growth OD.
[1] abbreviates: locus YAL013W, strain DEP1, active compounds read low.
[2] abbreviates: locus YAL040C, strain CLN3, active compounds read low.
Setting [3] is: locus YCL061C, strain MRC1 (second series), active compounds read low.
Setting [4] is: locus YDR150W, strain NUM1, active compounds read low.
The mark [5] stands for this setting: locus YDR363W, strain ESC2, active compounds read low.
The mark [6] stands for this setting: locus YER002W, strain NOP16, active compounds read low.
Where [7] appears, read: locus YHR030C, strain SLT2, active compounds read low.
[8] abbreviates: locus YHR079C, strain IRE1, active compounds read low.
The mark [9] stands for this setting: locus YJL095W, strain BCK1, active compounds read low.
Setting [10] is: locus YJR066W, strain TOR1, active compounds read low.
[11] abbreviates: locus YJR075W, strain HOC1, active compounds read low.
Setting [12] is: locus YLR113W, strain HOG1, active compounds read low.
The mark [13] stands for this setting: locus YMR263W, strain SAP30, active compounds read low.
Setting [14] is: locus YNL175C, strain NOP13, active compounds read low.
Where [15] appears, read: locus YNL183C, strain NPR1, active compounds read low.
The mark [16] stands for this setting: locus YNL197C, strain WHI3, active compounds read low.
Setting [17] is: locus YNL224C, strain SQS1, active compounds read low.
[18] abbreviates: locus YOR083W, strain WHI5 (second series), active compounds read low.
The mark [19] stands for this setting: locus YOR231W, strain MKK1, active compounds read low.
The mark [20] stands for this setting: locus YPL256C, strain CLN2, active compounds read low.
The mark [21] stands for this setting: locus YGR229C, strain SMI1, active compounds read low.

For `Nc1nc2ccc(OC(F)(F)F)cc2s1`, the normalized growth is 0.937 under setting [1]; 0.985 under setting [2]; 0.979 under setting [3]; 0.954 under setting [4]; 0.943 under setting [5]; 0.979 under setting [6]. Also, the normalized growth under setting [7] is 1.02; the normalized growth under setting [8] is 1.02; the normalized growth under setting [9] was 0.961; the normalized growth under setting [10] was 0.956; the normalized growth under setting [11] was 0.918; the normalized growth under setting [12] was 0.94. Besides, the normalized growth is, setting by setting: under setting [13], 0.988; (locus YMR307W, strain GAS1, active compounds read low) 0.856 (active); under setting [14], 0.975; under setting [15], 0.944; under setting [16], 0.988; under setting [17], 0.979. Further, the normalized growth runs as follows: under setting [18], 0.938; under setting [19], 0.999; (locus YPL055C, strain LGE1, active compounds read low) 0.829 (active); under setting [20], 1.02.
For `CN(C)CCCOc1nn(Cc2ccccc2)c2ccccc12`, the normalized growth by setting is: under setting [7], 0.972; under setting [8], 0.968; under setting [9], 0.979; under setting [10], 0.954; under setting [12], 0.956; under setting [15], 0.922. Also, the normalized growth reads like this: under setting [19], 0.967; under setting [20], 0.991.
As to `OCc1ccc(-c2nn(Cc3ccccc3)c3ccccc23)o1`, the normalized growth under setting [1] was 0.925; the normalized growth under setting [2] was 1.06; the normalized growth under setting [3] was 1; the normalized growth under setting [4] is 1.02; the normalized growth under setting [5] was 1.01; the normalized growth under setting [6] was 0.988. For the same molecule, the normalized growth is, setting by setting: (locus YGR078C, strain PAC10, active compounds read low) 0.986; under setting [21], 0.841 (active); under setting [13], 0.991; under setting [14], 0.977; under setting [16], 0.972; under setting [17], 0.981. Further, the normalized growth by setting is: under setting [18], 0.95; (locus YPL241C, strain CIN2, active compounds read low) 1.02.
Turning to `O=C(O)c1nn(Cc2ccc(Cl)cc2Cl)c2ccccc12`, the normalized growth was 1 under setting [1]; 1.05 under setting [2]; 0.99 under setting [3]; 1.02 under setting [4]; 0.972 under setting [5]; 0.956 under setting [6]. The normalized growth reads like this: under setting [21], 1.03; under setting [11], 1.02; under setting [13], 1; (locus YNL128W, strain TEP1, active compounds read low) 0.969; (locus YNL153C, strain GIM3, active compounds read low) 1.02; under setting [14], 0.935. Besides, the normalized growth by setting is: under setting [16], 0.964; under setting [17], 0.996; (locus YNL322C, strain KRE1, active compounds read low) 0.998; under setting [18], 0.994.
